Our source for the outcome values is PubChem BioAssay (Tox21).

Active and inactive are the calls of the source. Calls follow the shape of the dose curve; as a rule, active = well fitted cell-killing curve with a large enough effect in the repeat runs; inconclusive = weak or mixed curves, or effect the other way; inactive = flat fitted curve, though single readings scatter.

The experiment is described as follows: qHTS assay to identify small molecule HDAC inhibitors - cell viability counter screen (AID 1259365). Also: nearly all actives have a fitted effect of over 50% in size. The following applies: HCT-116 viability, CellTiter-Glo ATP luminescence, 2 h; series mostly up to 92.4 µM. An excerpt:
U.S. Tox21 Program National Center for Advancing Translational Sciences [NCATS] NIH Chemical Genomics Center [NCGC] U.S. Environmental Protection Agency [EPA] National Institutes of Environmental Health Sciences [NIEHS] National Toxicology Program [NTP] U.S. Food and Drug Administration [FDA] Tox21 Assay Overview: Histone deacetylases (HDACs) are a group of epigenetic enzymes that regulate gene expression by histone deacetylation. HDACs are capable of introducing epigenetic modifications and such aberrations contribute to the onset and progression of several human diseases, thus making HDACs a popular therapeutic target. For identifying endogenous class I/II HDAC inhibitors a homogenous, luminogenic HDAC I/II cell based assay was used to measure the relative activity of class I and II HDACs from cells. Wild type HCT-116 cells were used to screen Tox21 compound libraries for identifying class I/II HDAC inhibitors.
Tox21 Assay Protocol Summary: HCT-116 cells were dispensed at 1,500 per well in 5uL of culture medium into white solid bottom 1536-well plates (Greiner Bio-One, Monroe, NC) using a Multidrop Combi (Thermo Scientific, Waltham, MA) dispenser. The assay plates were incubated at 37 C and 5% CO2 for an overnight, and then 23nL of compounds dissolved in DMSO and positive control were transferred using a Pintool station (Wako, San Diego, CA). The assay plates were incubated at 37C and 5% CO2 for 2hr. After compound treatment, 4uL of CellTiter-Glo reagent (Promega Corporation, Madison, WI) was added to each well of the assay plates using Flying Reagent Dispenser (FRD, Aurora Discovery, San Diego, CA) and incubated the assay plates at room temperature for 30min. The luminescence signal was quantified using a ViewLux plate reader (Perkin Elmer, Shelton, CT).
(In general: qHTS replaces the single test concentration by a dilution series.)
Take `O=Nc1ccc(O)cc1`: the result was inactive.

As for `CCCCOCCO`, the result was inactive.

Turning to `CCCCCC/C=C/CCCCCCCC(=O)O`, the call was inactive.

In the case of `C[C@@H]1O[C@@H](OC[C@H]2O[C@@H](Oc3c(-c4ccc(O)c(O)c4)oc4cc(O)cc(O)c4c3=O)[C@H](O)[C@@H](O)[C@@H]2O)[C@H](O)[C@H](O)[C@H]1O`, the molecule was classed as inactive.

For the molecule `OCC1CCCO1` (stereo not given), the call was inactive.

As to `NCCNCCNCCNCCN`, the outcome was inactive.

Take `Cc1cc(Cc2ccc(N)c(C)c2)ccc1N`: the call was inactive.

In the case of `CC[Si](OC(C)=O)(OC(C)=O)OC(C)=O`, the molecule was called inactive.

As for `Cc1cc(O)c2c(c1)C(=O)c1cc(O)cc(O)c1C2=O`, the molecule was classed as inactive.

With `C/C=C(C)/C=C/C=C(C)C`, the outcome was inactive.

For `CC(=O)Nc1ccc(C(=O)O)cc1`, the result was inactive.

As for `OCC#CCO`, the call was inactive.

Consider `CCCCC(CC)COC(C)=O` (stereo not given), for which the outcome was inactive.

Turning to `NC(=O)NNc1ccccc1`, the molecule was classed as inactive.

In the case of `c1ccc2[nH]cnc2c1`, the molecule was classed as inactive.

For `CN(CCOc1ccc(CC2SC(=O)NC2=O)cc1)c1ccccn1` (stereo not given), the result was inactive.

Take `Nc1nc2ncc(CNc3ccc(C(=O)N[C@@H](CCC(=O)O)C(=O)O)cc3)nc2c(=O)[nH]1`: the call was inactive.

In the case of `CCCCNC(N)=O`, the outcome was inactive.

Turning to `Nc1cc(-c2ccncc2)c[nH]c1=O`, the molecule was classed as inactive.

On to `CC1COc2ccccc2N1C(=O)C(Cl)Cl` (stereo not given), for which the call was inactive.

Turning to `CCCCCCCCCCCCN`, the call was inactive.

Regarding `O=C(Cl)c1c(Cl)c(Cl)c(C(=O)Cl)c(Cl)c1Cl`, the molecule was classed as inactive.

In the case of `Nc1c(S(=O)(=O)O)cc(Br)c2c1C(=O)c1ccccc1C2=O`, the outcome was inactive.

Take `CC(C)(CO)COC(=O)C(C)(C)CO`: the result was inactive.

For `COCC(=O)O`, the result was inactive.

Consider `CC1=C(/C=C/C(C)=C/C=C/C(C)=C/CO)C(C)(C)CCC1`, for which the result was inactive.

With `CCC(=O)O`, the molecule was classed as inactive.

Take `OC1CCCC1`: the outcome was inactive.

Consider `O=C1CCCCC1`, for which the molecule was classed as inactive.

For the molecule `CS(=O)(=O)Nc1ccc([N+](=O)[O-])cc1Oc1ccccc1`, the molecule was classed as inactive.

For the molecule `S=c1nc[nH]c2nc[nH]c12`, the molecule was classed as inactive.

As for `c1ccc2ccccc2c1`, the molecule was classed as inactive.

In the case of `CC(C)(C)C(=O)C1C(=O)c2ccccc2C1=O`, the call was inactive.

Regarding `CC(C)n1c(/C=C/[C@@H](O)C[C@@H](O)CC(=O)O)c(-c2ccc(F)cc2)c2ccccc21`, the call was inactive.

With `C=C(C)C(=O)OCCCCCCCCCCCC`, the molecule was classed as inactive.

As for `O=C(Oc1ccccc1)c1ccc(O)cc1`, the molecule was called inactive.

Turning to `CCCCCCCCCCCCOCC1CO1` (stereo not given), the molecule was called inactive.

As to `C=C(C#N)C(=O)OCC`, the result was inactive.

With `CC(C)(N=C=O)c1cccc(C(C)(C)N=C=O)c1`, the result was inactive.

Turning to `O=C(O)c1cc(-c2ccccc2)nc2ccccc12`, the call was inactive.
